Assay results: the supplement of paper PMC10338343
± gives the standard deviation. Over roughly 8,200 sequences, “pre-steady-state target cleavage rate” has its median near 0.024; the highest 2% begin near 1.3. The entries come from a sample that favours the highest values as a whole.

Tested on: MIWI (PIWIL1) piRISC loaded with L1MC piRNA (30 nt)
Experiment: pre-steady-state target cleavage rate (min^-1); MIWI and MILI are mouse PIWI proteins and EfPiwi is from a freshwater sponge; tags in brackets are library labels; higher = faster piRNA-guided slicing of the target
Conditions: guide: L1MC piRNA 5'p-UAACUAAAUACUAUGCAAGCUGUAGGUCCU
In short: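 Sequencing of uncleaved targets, normalised to depth and to weakly complementary targets, was the readout of this Cleave-'n-Seq assay. A transcribed, DNA-blocked target RNA library (0.1 nM) was mixed with 1 nM active affinity-purified piRISC carrying one synthetic guide, with or without 500 nM GTSF1 partner protein, in HEPES–potassium acetate buffer at 33 °C for 0–8 or 0–960 min. Three trials were pooled, k3 was capped at 0.0001 min^-1, and a burst-and-steady-state fit gave the pre-steady-state cleavage rate.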

[1] = auxiliary factor: 500 nM mouse GTSF1
[2] = auxiliary factor: none (no GTSF1)

Sequence | pre-steady-state target cleavage rate [1] | pre-steady-state target cleavage rate [2]
AGCACCUACAGCUUGCAUAGUAUUUACUUA | 1.4 ± 0.24 | 
UCGACCUACAUCUUGCAUAGUAUUUAGUUA | 1.61 ± 0.043 | 0.077 ± 0.014
UCCACGUACAGCUAGCAUAGUAUUUAGUUA | 0.815 ± 0.028 | 0.0177 ± 0.0033
UCCUGGUACAGCUUGCAUAGUAUUAUCAAA [g7:g24:cont:t1A] | 0.124 ± 0.024 | 
UCCUGGUAUCAGCUUGCAUAGUAUUUAGUUA | 0.546 ± 0.06 | 0.062 ± 0.014
UCCUGCUACAGCUUGCUUAGUAUUUAGUAA | 0.279 ± 0.023 | 0.0083 ± 0.002
AGCUCCUACAGCUUGCAUAGUAUUUAGUAA | 1.01 ± 0.069 | 0.0506 ± 0.011
UGGACCUACAGCAUGCAUAGUAUUUAGAAA | 0.5 ± 0.061 | 0.00651 ± 0.0026
UGGACCUACAGGAUGCAUAGUAUUUACAAA | 0.216 ± 0.039 | 
UCCUCCUACCAGCUUGCAUAGUAUUUAGUUA | 1.15 ± 0.055 | 0.0479 ± 0.011
AGGACCUACAGCUUGGCAUAGUAUUUAGUUA | 1.17 ± 0.17 | 0.0407 ± 0.0099
UCCACGAACAGCUUGCAUAGUAUUUAGAAA | 0.328 ± 0.039 | 0.00702 ± 0.0022
UGGACCUACAGCUUGCAUAGUUAUUUAGUUA | 0.0473 ± 0.0076 | 0.00533 ± 0.0021
AGGACCUACGCUUGCAUAGUAUUUAGUUA | 1.27 ± 0.066 | 0.0719 ± 0.013
UCCACCUACAGCUUGCAUAUUAUUUAGUUA | 1.01 ± 0.075 | 0.0312 ± 0.007
UCCUGGAACAGCUUGCAAUGUAUUUAGUAA | 0.146 ± 0.018 | 0.00598 ± 0.003
AGGACCUACAGCUUGGAUAGUAUUUACUUA | 0.478 ± 0.054 | 0.0287 ± 0.0043
AGGACCUACAGCUUGCUUAGUAUUUAGUAA | 0.862 ± 0.079 | 0.0262 ± 0.0068
UCCUGCUACAGCUUGCAUAGUGUUUAGUUA | 0.648 ± 0.045 | 0.0278 ± 0.0045
AGGACCUACAGCUGGCAUAGUAUUUAGUUA | 1.29 ± 0.057 | 0.0579 ± 0.011
UCGACCUCACAGCUUGCAUAGUAUUUAGUUA | 1.38 ± 0.05 | 0.0855 ± 0.017

Sequence | pre-steady-state target cleavage rate [1] | pre-steady-state target cleavage rate [2]
UCCUCCUACAGCUUGCAUAGUUAUUAGAAA | 0.0862 ± 0.022 | 
UCGACCUACAGCUUGCAUAGUUAAUAGUUA | 0.122 ± 0.019 | 0.00697 ± 0.0029
UGGACCUUCAGCUUGCAUAGUAUUUAGUUA | 1.45 ± 0.067 | 0.069 ± 0.011
AGGACCUUCAGCUUGCUUAGUAUUUAGUUA | 1.44 ± 0.055 | 0.0546 ± 0.01
UGUACCUACAGCUUGCAUAGUAUUUAGUUA | 1.34 ± 0.049 | 0.0875 ± 0.013
AGCACCUACACCUUGCAUAGUAUUUAGUUA | 0.739 ± 0.074 | 0.0408 ± 0.0062
UCCUGCUACAGCUUGCAUGUAUUUAGUUA | 0.413 ± 0.054 | 0.00516 ± 0.0026
UCCUGGUACACGUUGCAUAGUAUUUAGUAA | 0.178 ± 0.041 | 
UCCUGGAUGUCGAAGGAUAGUAUUUUGUUA |  | < 0.0001
UCCUGGAUCACGUUGCAUAGUAUUUAGUAA | 0.0198 ± 0.0044 | 
UCCACCUACAGCUUGGAUAGUAUUUAGUAA | 0.747 ± 0.054 | 0.0244 ± 0.0052
AGGAGGUACAGCUUGCAUAGUAUUUAGUUA | 1.5 ± 0.072 | 0.0721 ± 0.011
UCCUCCACAGCUUGCAUAGUAUUUAGUUA | 0.736 ± 0.027 | 0.0534 ± 0.011
UCCUGCUACAGCUUGCUUAGUAUUAAGUUA | 0.403 ± 0.038 | 0.00887 ± 0.0026
UCCUGGUUCAGCUUGCAUAGUAUUUAGUAA | 0.528 ± 0.055 | 0.0354 ± 0.008
UCCACCCUACAGCUUGCAUAGUAUUUAGUUA | 0.831 ± 0.055 | 0.0575 ± 0.012
UCCUGGAUCAGCUUGCUAAGUAUUUAGUAA | 0.00706 ± 0.004 | 
UCCUGGAUGUCCUUGCAUAGUAUUGAGUUA | 0.142 ± 0.031 | 0.00653 ± 0.0024
UGGACCUACAGCUUGCAUAGAAUUUACAAA | 0.29 ± 0.062 | 
UCCUGGAUGUCGUUGCAUAGUAUUUAGGUUA | 0.00749 ± 0.0034 | 
UCCUCGAACAGCUUGCAUAGUAUUUAGUUA | 1.39 ± 0.039 | 0.0825 ± 0.015

Sequence | pre-steady-state target cleavage rate [1] | pre-steady-state target cleavage rate [2]
AGGACCUAGAGCUUGCAUAGUAAUUAGUUA | 0.747 ± 0.047 | 0.0277 ± 0.0076
UCGACCUACUGCUUGCAUAGUAUUUAGAUA | 0.273 ± 0.023 | 0.0197 ± 0.0035
UGCUGCUACAGCUUGCAUAGUAUUUAGUUA | 1.55 ± 0.058 | 0.0595 ± 0.011
UCCUGGUACAGCUUGCAUAGUAUUUAGAUUA | 0.179 ± 0.046 | 0.0165 ± 0.0061
AGGACCUACACCUUGCAUAGUAUUUAGUAA | 0.838 ± 0.068 | 0.0538 ± 0.0089
UCCUGGAUCAGCUUGCAUACUUUUUAGUUA | 0.014 ± 0.0033 | 0.00335 ± 0.0016
AGGAGCUACAGCUAGCAUAGUAUUUAGUUA | 1.28 ± 0.076 | 0.0359 ± 0.0079
UGCACCUACAGCUUGCAAAGUAUUUAGUUA | 1.23 ± 0.08 | 0.0409 ± 0.0074
UCCUGGAUGUCCUUGCAUAGUAUAAUGUUA | 0.0139 ± 0.0063 | 
UCCACCUACAGCUUGCAUAGUUUUUAGAUA | 0.16 ± 0.029 | 0.0077 ± 0.0023
UCCACCUACAGCUUGCAUAGUAUAAUCAAA | 0.327 ± 0.056 | 
UCCUGGAUGAGCUUGCAUAGUAUUUAUUUA | 0.267 ± 0.055 | 0.025 ± 0.0077
UGGAGGAACAGCUUGCAUAGUAUUUAGUAA | 0.754 ± 0.05 | 0.0519 ± 0.012
UGCACCUACAGCUUGGAUAGUAUUUAGUUA | 1.18 ± 0.065 | 0.05 ± 0.008
UCCUGGUACAGCUUGCAUACAAUUUAGUAA | 0.0076 ± 0.0052 | 
UCCUCCUACAGCUUGCGAUAGUAUUUAGUUA | 0.0601 ± 0.018 | 
UCCUGGUACAGCUUGCAUAGUAUUUUGAUA | 0.166 ± 0.031 | 0.00994 ± 0.0034
UCGACCAACAGCUUGCAUUGUAUUUAGUUA | 0.973 ± 0.028 | 0.0383 ± 0.008
AGGACCUACAGGAAGCAUAGUAUUUAGUUA | 0.977 ± 0.08 | 0.0104 ± 0.0029
UCCUGGAACAGCUUGCAUAGUUUAUAGUUA | 0.0662 ± 0.011 | 0.0101 ± 0.003
